# Assays:
# Details in all cases: concentration: 1 μM, replicates: in singlicate; n = 1
# CLK2 = system: CLK2
# CLK3 = system: CLK3
# CLK4 = system: CLK4
# CSF1R-autoinhibited = system: CSF1R-autoinhibited
# CSF1R = system: CSF1R
# CSK = system: CSK
# CSNK1A1L = system: CSNK1A1L
# CSNK1A1 = system: CSNK1A1
# CSNK1D = system: CSNK1D
# CSNK1E = system: CSNK1E
# CSNK1G1 = system: CSNK1G1
# CSNK1G2 = system: CSNK1G2
# CSNK1G3 = system: CSNK1G3
# CSNK2A1 = system: CSNK2A1
# CSNK2A2 = system: CSNK2A2
# CTK = system: T1, CTK
# T1 construct: gene MATK
# DAPK1 = system: DAPK1
# DAPK2 = system: DAPK2
# DAPK3 = system: DAPK3
# DCAMKL1 = system: T2, DCAMKL1
# T2 construct: gene DCLK1
# 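Also: KINOMEscan kinase panel screen.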
Structure (SMILES),%Inh (CLK2) [%],%Inh (CLK3) [%],%Inh (CLK4) [%],%Inh (CSF1R-autoinhibited) [%],%Inh (CSF1R) [%],%Inh (CSK) [%],%Inh (CSNK1A1L) [%],%Inh (CSNK1A1) [%],%Inh (CSNK1D) [%],%Inh (CSNK1E) [%],%Inh (CSNK1G1) [%],%Inh (CSNK1G2) [%],%Inh (CSNK1G3) [%],%Inh (CSNK2A1) [%],%Inh (CSNK2A2) [%],%Inh (CTK) [%],%Inh (DAPK1) [%],%Inh (DAPK2) [%],%Inh (DAPK3) [%],%Inh (DCAMKL1) [%]
COc1ccc(C)c(Nc2ccnc(Nc3ccc(-c4cnc[nH]4)cc3)n2)c1.Cl [GW784041],0,7,13,0,67,9,2,21,16,27,15,0,8,0,5,0,7,10,6,7
COc1ccc(C2=C(Nc3cccc(O)c3)C(=O)NC2=O)cc1 [SB-390766],84,22,85,0,0,15,7,0,94,20,4,0,19,0,19,1,0,0,52,13
Fc1cc(Cl)ccc1Nc1ccnc2cc(-c3ccc(CN4CCOCC4)o3)ccc12 [GW560109],0,0,15,7,94.2,33,0,11,19,4,7,0,7,0,86,28,0,0,10,12
CC(=O)Nc1cn2nc(Oc3cccc(NC(=O)c4cccc(C(F)(F)F)c4)c3)ccc2n1,13,54,0,82,100,44,21,12,4,44,3,0,41,0,0,0,0,1,6,20
COc1cccc(CC(=O)N2CCc3cc(-c4cn(C)c5ncnc(N)c45)ccc32)c1 [GSK2608899],0,13,0,0,96.9,14,8,0,39,77,23,5,29,14,15,0,2,0,21,26
CN(c1ccc(F)c(NC(=O)c2cccc(OC(C)(C)C#N)c2Cl)c1)c1ccc2nc(NC(=O)C3CC3)sc2n1,0,0,0,17,99.8,16,14,9,0,0,0,12,0,35,10,13,4,0,4,0
Cc1cccc(Nc2nc(NCCN)ncc2C(N)=O)c1 [GSK1292139],22,47,0,23,88,22,76,72,52,84,6,0,26,34,29,0,52,25,38,16
Cc1ccc(-c2ccc3occ(-c4ccc(S(C)=O)cc4)c3c2)nn1 (stereo not shown),0,0,70,13,0,1,0,0,0,0,0,0,0,0,10,0,0,0,0,4

# Source: PMC5540273 (PLoS ONE, 2017)
